Compounds with a hit are over-represented: about 21% of the library has one in this group of screens.
Pf growth 48h: P. falciparum growth inhibition at 48 hours (one generation). P. falciparum luciferase growth in erythrocytes, 48 h. 310,000 tested, 5.9% active. Potency, µM (highest dose often 28.7 µM), without a hit: at the highest dose activity change, negative = inhibition, hits mostly inhibitors. AID 504832; active = well fitted inhibition curve with a large enough effect; inconclusive = small, poorly fitted or top-dose-only effect, or another doubt; inactive = no such curve, though single readings can be large or run the other way; note: potency is the fitted concentration of half-maximal effect; % is set by controls: 0 for no effect and ±100 for the full control effect
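Luciferase-expressing P. falciparum in infected erythrocytes (2% hematocrit, 0.1% parasitemia final) in RPMI 1640/0.5% Albumax were exposed to compound for 48 hours at 37 C, 5% CO2; growth read as luminescence.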
CHX counter: counter-screen for Shiga toxin inhibitors: cycloheximide protein synthesis inhibition; cell reporter, cycloheximide protein synthesis inhibition counterscreen; max response, %; 300,000 tested, 12% active; in the data active = max response mostly above about 13%, no sharp cut-off; inactive = mostly below about 14%; note: read at 38.3 µM for the half of the compounds with a filed dose; 0% is about no effect
NS1 function inh: influenza NS1 inhibition; Potency, µM (series often up to 46.1 µM), without a hit: at the highest dose activity, positive = more growth; 270,000 tested, 0.4% active; note: potency is the fitted concentration of half-maximal effect; actives are rising curves; nearly all actives have a fitted effect of over 50% in size
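OD600 was taken as the measure of yeast growth restored by compound in an NS1-expressing S. cerevisiae strain. Cells had been washed out of glucose medium and diluted 1:100 into galactose -URA medium, pH 6.0.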
SARS PLpro yeast: inhibitors of SARS-CoV papain-like protease in yeast. S. cerevisiae expressing SARS-CoV PLpro, growth rescue. AID 485353. Potency, µM (series often up to 32.9 µM), without a hit: at the highest dose activity, positive = growth rescue, hits mostly activators. 330,000 tested, 0.19% active; note: potency is the fitted concentration of half-maximal effect; 0% is about no effect; nearly all actives have a fitted effect of over 55% in size
Shiga toxin inh: blocks Shiga toxin action in Vero cells; 290,000 tested, 9.2% active; inhibition, % at 38.7 µM; AID 2315; Vero cells, Shiga toxin protein synthesis inhibition reporter; in the data active = inhibition mostly above about 28%, no sharp cut-off; inactive = mostly below about 43%; note: 0% is about no effect
Pf growth 96h: inhibits malaria parasite growth, 96 h | P. falciparum luciferase reporter growth, 96 h | Potency, µM (series often up to 28.7 µM), without a hit: top-dose activity change, negative = inhibition, usual class: inhibitors | 320,000 tested, 6.9% active | AID 504834; active = well fitted inhibition curve with a large enough effect; inconclusive = small, poorly fitted or top-dose-only effect, or another doubt; inactive = no such curve, though single readings can be large or run the other way; note: potency is the fitted concentration of half-maximal effect; % is set by controls: 0 for no effect and ±100 for the full control effect
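Plates of compound plus infected erythrocytes (2% hematocrit, 0.05% parasitemia final) incubate 96 hours, 37 C, 5% CO2. Detection reagent added; reduced luminescence from the parasites' luciferase reporter flags inhibition.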
* marks the source's active call; other numbers are inactive results; i = inactive; ? = inconclusive; nt = no result shown; ! = not active in a repeat; [ ] = another dose, or the depositor's remark. Unless noted, calls come from the whole dose curve.

SMILES | Pf growth 48h | CHX counter | NS1 function inh | SARS PLpro yeast | Shiga toxin inh | Pf growth 96h
NC(=O)CSc1ncnc2c1oc1ccccc12 | nt | 4 | -8% | 5% | -2 | -1%
Cc1ccc(NC(=O)C(C)SCc2ccccc2)cc1 (stereo not drawn) | 17% | 30* | -7% | -1% | 82* | ?
O=C(CSCc1ccccc1)N=Nc1c(O)[nH]c2ccccc12 | 19% | 27* | -3% | -18% | 11 | 34%
COc1ccc(S(=O)(=O)CCC(=O)NCCc2ccc(C)cc2)cc1 | 6% | -3 | -1% | -8% | -6 | nt
CC1=CC(C)(C)N2C(=O)C3(NCCc4c3[nH]c3ccccc43)c3cc(C)cc1c32 (stereo not drawn) | ? | 0 | -5% | -1% | -4 | ?
OCC1(Cc2ccccc2)CCN(Cc2cnc(-c3cccc4ccccc34)nc2)CC1 | ? | 9 | 5% | -2% | 20 | 32%
O=C1CCC(=O)N1c1ccc(CSc2nc3ccccc3[nH]2)cc1 | 60% | 27* | -13% | -2% | 87* | 39%
Cc1cnc(C(=O)NCCc2ccc(S(=O)(=O)NC(=O)NC3CCCCC3)cc2)cn1 | -17% | -4 | 9% | -10% | -10 | 6.7µM*!
N/C(=N\OC(=O)CSc1ccccc1)c1ccc([N+](=O)[O-])cc1 | 125% | 46* | -10% | -22% | 67* | 0%
N=C(N)c1ccc(N=Nc2c(O)ccc3c2[nH]c2ccccc23)cc1 | nt | nt | -5% | nt | nt | nt
CCOC(=O)C1=C(C)Nc2ccccc2N=C1NC(=O)c1ccc(Cl)c(S(=O)(=O)N2CCCC2)c1 | ? | -3 | nt | 3% | -16 | ?
Cc1nc(N2CCN(c3ccccn3)CC2)c2c(C)c(C(=O)N3CCN(c4ccc(F)cc4)CC3)sc2n1 | 4.7µM* | 1 | -31% | -3% | -8 | 1%
COc1cccc(NC(=O)C(C)SCc2ccccc2)c1 (stereo not drawn) | 13% | 23* | -8% | -1% | 44* | -7%
CN(C)c1cccc(C(=O)NNC(=O)NC2CCCCC2)c1 | -2% | 1 | -6% | 7% | -8 | 6.6µM*
C/C(=N/NC(=O)CSCc1ccc(Cl)cc1)c1cccc(NC(=O)c2ccccc2)c1 | nt | 8 | -60% | 5% | 1 | 28%
COc1cccc(C(=O)N=c2sc3cc(S(C)(=O)=O)ccc3n2C)c1 | 99% | 28* | -3% | -5% | 80* | 13µM*
COc1ccccc1N1CCN(C(c2ccccc2Cl)c2nnnn2C(C)(C)C)CC1 (stereo not drawn) | ? | -3 | -32% | nt | 18 | ?
CC(C)CCNC(=O)c1onc(CSc2ccc(F)c(F)c2)c1C(=O)NCCC(C)C | 12µM* | -3 | ? | -4% | 2 | 10µM*
Cc1cccc(NS(=O)(=O)c2cc3c(cc2C)n(C)c(=O)c(=O)n3C)c1 | ? | 2 | 12% | 4% | -8 | 13µM*
Cc1ccc(Nc2ncc3c(n2)CC(C)CC3=O)c(C)c1 (stereo not drawn) | 288% | 39* | -5% | 0% | 97* | i
O=C(COc1ccc2oc(-c3ccccc3)cc(=O)c2c1)NCc1ccco1 | 3% | 25* | -9% | -3% | 58 | 11%
O=C(c1ccccc1)N1CCN=C1c1ccccc1 | -11% | 6 | 11% | -9% | 1 | 12µM*
C=CCc1cccc(C=Nc2c[nH]c(=O)[nH]c2=O)c1O | 0% | -3 | 20% | -4% | nt | -22%
CC(C(=O)Nc1nncs1)N1C(=O)C2C3C=CC(C3)C2C1=O (stereo not drawn) | 12% | -2 | nt | 0% | -4 | ?
Cc1nc2nc(CNC(=O)OC(C)(C)C)nn2c(C)c1CCC(=O)Nc1ccc2c(c1)OCO2 | -15% | 12 | 12% | nt | 21 | ?
SMILES | Pf growth 48h | CHX counter | NS1 function inh | SARS PLpro yeast | Shiga toxin inh | Pf growth 96h
CCOC(=O)c1c(C)[nH]c(C)c1S(=O)(=O)NCc1ccc(OCC)cc1 | 9% | 16 | 7% | 3% | 0 | ?
CCOC(=O)N1CCN(c2c(NCCCN3CCCCCC3)c(=O)c2=O)CC1 | nt | -9 | 3% | -2% | -5 | 10µM*
CCCCCCN=CC1=C(O)C(C(=O)OC)C(C)(C)CC1=O (stereo not drawn) | nt | -4 | -2% | 3% | -8 | ?
O=C(NCCc1ccc(Cl)cc1)c1cccnc1 | 34% | 21 | -8% | -5% | 14 | nt
Cc1ccc(S(=O)(=O)Nc2cc(C)cn(Cc3ccccc3)c2=O)cc1 | ? | -6 | -31% | -1% | 12 | 2%
Cc1ccc(C)c(S(=O)(=O)Nc2cc(SCC(=O)O)c(O)c3ccccc23)c1 | ? | 14* | -26% | -22% | -1 | 21%
COc1ccc(S(=O)(=O)Nc2cccc3c2O[C@H](CN(C)C(=O)NC2CCCCC2)[C@@H](C)CN([C@H](C)CO)C3=O)cc1 | nt | nt | nt | -4% | nt | nt
c1ccc(CNc2nc(NCc3ccccc3)c3ccccc3n2)cc1 | 1.2µM* | -7 | -5% | -1% | -20 | 0.74µM*
CCOc1ccc(C2C=C(c3ccccc3)Nc3nnnn32)cc1 (stereo not drawn) | 43% | 58* | 10% | 0% | 131* | -68%
CC(C(=O)Nc1ccon1)N1C(=O)c2ccccc2S1(=O)=O (stereo not drawn) | 30% | nt | nt | -3% | nt | 1%
CN(C)C(=O)/C(C#N)=C\c1cc(Br)c(Sc2ccc(Cl)cc2)o1 | ? | -4 | 14% | 7% | -8 | ?
COc1ccc(C(=O)N=c2sc3ccccc3n2C)cc1 | 351% | 53* | 11% | 1% | 107* | 463%
COc1ccc(CN(C)Cc2nc3scc(-c4ccccc4)c3c(=O)[nH]2)cc1OC | ? | -2 | 7% | 14% | -4 | ?
CC(C)c1ccc(NC(=S)NNC(=O)C2CC2)cc1 | 7% | 2 | 2% | 1% | 13 | -12%
COC1=C/C(=C/c2c(O)c(C#N)c3ccccn23)C=CC1=O | 143% | 56* | 7% | -1% | 73* | 162%
CC(/C=N/NC(=O)c1sc(N)nc1C)=C\c1ccccc1 | 163% | 44* | nt | 9% | 56* | ?
COc1ccc2cc(C(N)=O)/c(=N/NC(=O)c3ccco3)oc2c1 | 14% | 11 | 1% | 2% | 9 | -19%
Cc1ccsc1C(=O)Nc1ccc(OCc2ccccc2)cc1 | 133% | 18* | 6% | -4% | 68* | 133%

Assay outcomes as filed in PubChem BioAssay.
